In all, about 5,500 compounds went through this assay and about 2,000 (36%) were called active. Not shown: some 18% with an inconclusive outcome. Cut-off read from the data, not from the text of the source: active = normalized growth mostly below about 0.91 (no sharp cut-off); inconclusive = no clear call, values can overlap the other calls; inactive = mostly above about 0.92. The list shows a part of the results.
Assay: chemical genetic growth profiling, strain panel (AID 1159580);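 note: tested at 20 µM; growth read once vehicle control cultures reached saturation at 30 °C; 1 = growth at the plate median or of vehicle wells; lower values mean less growth of the strain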
Conditions: S. cerevisiae deletion strains, growth OD

Measured: normalized growth

O=C1CC(c2ccc(O)c(O)c2)Oc2cc(O)cc(O)c21 (stereo unspecified)
inactive: locus YAL021C, strain ccr4, active compounds read low 0.989 | locus YAL026C, strain drs2, active compounds read low 1 | locus YAL030W, strain snc1, active compounds read low 0.994 | locus YBL061C, strain skt5, active compounds read low 0.984 | locus YBR009C, strain hhf1, active compounds read low 1.01 | locus YBR023C, strain chs3, active compounds read low 0.987 | locus YBR171W, strain sec66, active compounds read low 0.993 | locus YBR231C, strain swc5, active compounds read low 0.958 | locus YBR279W, strain paf1, active compounds read low 1.01 | locus YCL011C, strain gbp2, active compounds read low 1 | locus YCL016C, strain dcc1, active compounds read low 1.01 | locus YCL061C, strain MRC1, active compounds read low 0.989 | locus YCL069W, strain vba3, active compounds read low 1.01 | locus YCR088W, strain abp1, active compounds read low 0.999 | locus YDL005C, strain med2, active compounds read low 0.977 | locus YDL040C, strain nat1, active compounds read low 1.01 | locus YDR001C, strain nth1, active compounds read low 1.01 | locus YDR069C, strain doa4, active compounds read low 0.958 | locus YDR137W, strain rgp1, active compounds read low 0.995 | locus YDR159W, strain sac3, active compounds read low 0.995 | locus YDR195W, strain ref2 0.983 | locus YDR297W, strain sur2, active compounds read low 1.01 | locus YDR334W, strain swr1, active compounds read low 1.01 | locus YDR335W, strain msn5, active compounds read low 0.994 | locus YDR392W, strain spt3, active compounds read low 0.967 | locus YEL003W, strain gim4, active compounds read low 0.994 | locus YEL037C, strain rad23, active compounds read low 0.986 | locus YEL061C, strain CIN8 (second series), active compounds read low 1.01 | locus YER015W, strain faa2, active compounds read low 0.996 | locus YER016W, strain bim1, active compounds read low 0.992 | locus YER111C, strain swi4, active compounds read low 0.99 | locus YER155C, strain BEM2 (second series), active compounds read low 0.984 | locus YFR010W, strain ubp6, active compounds read low 0.97 | locus YGL167C, strain pmr1, active compounds read low 0.991 | locus YGL173C, strain kem1, active compounds read low 0.987 | locus YGL227W, strain vid30, active compounds read low 1 | locus YGL240W, strain doc1, active compounds read low 1.02 | locus YGL253W, strain hxk2, active compounds read low 1.01 | locus YHR013C, strain ard1, active compounds read low 0.974 | locus YHR027C, strain rpn1, active compounds read low 1.01 | locus YHR142W, strain chs7, active compounds read low 0.969 | locus YJL092W, strain hpr5, active compounds read low 1 | locus YJL095W, strain BCK1 (second series), active compounds read low 1 | locus YJL115W, strain asf1, active compounds read low 1 | locus YJL129C, strain trk1, active compounds read low 0.999 | locus YJL154C, strain vps35, active compounds read low 1.02 | locus YJL164C, strain tpk1, active compounds read low 0.973 | locus YJL166W, strain qcr8, active compounds read low 1.01 | locus YKL160W, strain elf1, active compounds read low 0.975 | locus YKR026C, strain gcn3, active compounds read low 1.02 | locus YKR091W, strain srl3, active compounds read low 0.994 | locus YLL001W, strain dnm1, active compounds read low 0.992 | locus YLL026W, active compounds read low 1 | locus YLL041C, strain sdh2, active compounds read low 0.997 | locus YLR027C, strain aat2, active compounds read low 1.01 | locus YLR221C, strain rsa3, active compounds read low 0.998 | locus YLR258W, strain gsy2, active compounds read low 0.992 | locus YLR262C, strain YPT6 (second series), active compounds read low 1.01 | locus YLR320W, strain mms22, active compounds read low 0.98 | locus YLR342W, strain FKS1, active compounds read low 0.993 | locus YLR357W, strain rsc2, active compounds read low 0.966 | locus YLR370C, strain arc18, active compounds read low 1.01 | locus YLR384C, strain iki3, active compounds read low 1.01 | locus YML120C, strain ndi1, active compounds read low 1 | locus YMR058W, strain fet3, active compounds read low 0.969 | locus YMR125W, strain sto1, active compounds read low 0.995 | locus YMR129W, active compounds read low 1 | locus YMR205C, strain PFK2, active compounds read low 1 | locus YMR231W, strain pep5, active compounds read low 0.996 | locus YNL071W, strain lat1, active compounds read low 0.998 | locus YNL209W, strain ssb2, active compounds read low 1 | locus YNL248C, strain rpa49, active compounds read low 0.989 | locus YNL322C, strain KRE1 (second series), active compounds read low 0.997 | locus YNR049C, strain mso1, active compounds read low 1 | locus YOR001W, strain rrp6, active compounds read low 0.997 | locus YOR070C, strain gyp1, active compounds read low 0.992 | locus YOR080W, strain dia2, active compounds read low 0.984 | locus YOR083W, strain WHI5, active compounds read low 0.951 | locus YOR106W, strain vam3, active compounds read low 0.984 | locus YOR265W, strain rbl2, active compounds read low 1 | locus YOR270C, strain vph1, active compounds read low 1.08 | locus YOR290C, strain snf2, active compounds read low 0.995 | locus YPL051W, strain arl3, active compounds read low 0.975 | locus YPL078C, strain atp4, active compounds read low 0.991 | locus YPL106C, strain sse1, active compounds read low 0.993 | locus YPL240C, strain hsp82, active compounds read low 1.01

— PubChem BioAssay AID1159580 (chemical genetic matrix, 2015)
